The record followed here is article PMC7862700, “An all-to-all approach to the identification of sequence-specific readers for epigenetic DNA modifications on cytosine”.

What all share (experiment): DAPPL (digital affinity profiling via proximity ligation, sequencing); 10 mM Tris-HCl pH 7.5, 50 mM NaCl, 1 mM DTT, 4% glycerol, room temperature, 30 min; GST-TFs on glutathione beads, 16-mer random dsDNA library, 0.1% formaldehyde crosslink after washing; high values mean tight binding
What all share (details): protein: recombinant; tags: N-terminal GST; dsDNA, one strand shown

The target in one assay is T1, FLI1 (Homo sapiens, UniProt Q01543 1-452).
T1 sequence: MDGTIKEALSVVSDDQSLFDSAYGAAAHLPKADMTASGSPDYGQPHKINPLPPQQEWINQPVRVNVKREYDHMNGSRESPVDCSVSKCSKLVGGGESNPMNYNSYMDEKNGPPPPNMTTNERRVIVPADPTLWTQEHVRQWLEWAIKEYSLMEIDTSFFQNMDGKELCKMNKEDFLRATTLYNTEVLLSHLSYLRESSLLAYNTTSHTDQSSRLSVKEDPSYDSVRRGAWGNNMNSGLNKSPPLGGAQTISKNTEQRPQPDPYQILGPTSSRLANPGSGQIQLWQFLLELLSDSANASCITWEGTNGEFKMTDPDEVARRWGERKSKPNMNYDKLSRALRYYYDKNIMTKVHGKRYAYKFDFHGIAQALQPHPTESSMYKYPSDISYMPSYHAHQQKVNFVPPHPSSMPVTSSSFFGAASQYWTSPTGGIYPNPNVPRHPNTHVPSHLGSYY
Summed up: (§1)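 Pools of DNA-barcoded human transcription factors, expressed in yeast as GST fusions on glutathione beads and combined with a tag-only sample, were incubated with 200 nmole of a 16-mer random double-stranded DNA library. Incubation took 30 min at room temperature in Tris/NaCl/DTT/glycerol buffer and was followed by washing, 0.1% formaldehyde crosslinking, proximity ligation (BsaI/T4 ligase, 1 h, 37 °C), PCR amplification and sequencing on an Illumina NextSeq500. Binding signal is the ratio of a hexamer's read frequency for a factor to its frequency for the tag-only sample.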

The target of the next assay is T2, ELK1 (Homo sapiens, UniProt P19419 1-428).
T2 sequence: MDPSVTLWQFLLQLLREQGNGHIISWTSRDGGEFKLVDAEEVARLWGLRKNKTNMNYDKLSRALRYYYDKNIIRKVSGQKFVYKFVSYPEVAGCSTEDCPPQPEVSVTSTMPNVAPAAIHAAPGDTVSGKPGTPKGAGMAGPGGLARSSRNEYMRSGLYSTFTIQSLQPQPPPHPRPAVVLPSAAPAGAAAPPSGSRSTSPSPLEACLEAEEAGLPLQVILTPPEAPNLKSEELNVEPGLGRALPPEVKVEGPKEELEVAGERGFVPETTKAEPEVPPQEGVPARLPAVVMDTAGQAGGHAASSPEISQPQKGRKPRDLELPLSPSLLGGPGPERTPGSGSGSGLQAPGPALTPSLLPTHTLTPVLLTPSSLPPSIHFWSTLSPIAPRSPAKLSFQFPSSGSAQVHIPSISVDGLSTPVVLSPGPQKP
An outline of the steps:
as §1

In another assay the target is T3, GABPA (Homo sapiens, UniProt Q06546 1-454).
T3 sequence: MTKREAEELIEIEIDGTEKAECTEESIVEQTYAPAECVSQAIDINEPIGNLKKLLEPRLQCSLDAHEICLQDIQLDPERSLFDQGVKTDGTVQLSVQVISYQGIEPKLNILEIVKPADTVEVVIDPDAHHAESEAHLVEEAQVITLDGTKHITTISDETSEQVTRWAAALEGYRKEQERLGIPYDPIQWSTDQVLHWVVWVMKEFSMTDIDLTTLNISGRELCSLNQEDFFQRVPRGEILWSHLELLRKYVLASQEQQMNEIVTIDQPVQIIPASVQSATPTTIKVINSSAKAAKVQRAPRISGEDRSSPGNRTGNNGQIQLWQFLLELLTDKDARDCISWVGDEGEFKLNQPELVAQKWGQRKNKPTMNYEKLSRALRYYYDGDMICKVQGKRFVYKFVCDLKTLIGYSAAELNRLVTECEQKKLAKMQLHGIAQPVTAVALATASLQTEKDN
Summed up: as §1

The next assay concerns the target ELF1 (Homo sapiens, UniProt P32519 1-619). An outline of the steps:
as §1

The target of another assay is T4, EHF (Homo sapiens, UniProt Q9NZC4 1-300).
T4 sequence: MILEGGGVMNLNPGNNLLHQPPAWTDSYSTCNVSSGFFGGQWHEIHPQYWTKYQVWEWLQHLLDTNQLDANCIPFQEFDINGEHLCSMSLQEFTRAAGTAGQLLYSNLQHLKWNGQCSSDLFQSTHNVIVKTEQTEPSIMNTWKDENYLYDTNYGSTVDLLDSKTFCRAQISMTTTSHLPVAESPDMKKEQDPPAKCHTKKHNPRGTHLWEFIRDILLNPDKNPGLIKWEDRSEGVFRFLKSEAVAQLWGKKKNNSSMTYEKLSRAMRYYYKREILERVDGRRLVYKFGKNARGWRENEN
An outline of the steps:
as §1

The next assay deals with SPI1 (Homo sapiens, UniProt P17947 1-270). Summed up: as §1
Another assay concerns the target SPIB (Homo sapiens, UniProt Q01892 1-262). An outline of the steps: as §1
The target in the next assay is T5, FEV (Homo sapiens, UniProt Q99581 1-238).
T5 sequence: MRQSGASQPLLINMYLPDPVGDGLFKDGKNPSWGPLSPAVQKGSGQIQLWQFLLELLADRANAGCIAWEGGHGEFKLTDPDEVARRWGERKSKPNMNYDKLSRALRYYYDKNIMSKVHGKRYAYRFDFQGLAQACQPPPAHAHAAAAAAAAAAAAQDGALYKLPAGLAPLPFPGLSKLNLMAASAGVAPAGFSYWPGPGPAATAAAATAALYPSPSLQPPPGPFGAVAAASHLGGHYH
Summed up:
as §1

The next assay deals with ETV5 (Homo sapiens, UniProt P41161 1-510). An outline of the steps: as §1
The target in another assay is T6, SPIC (Homo sapiens, UniProt Q8N5J4 1-248).
T6 sequence: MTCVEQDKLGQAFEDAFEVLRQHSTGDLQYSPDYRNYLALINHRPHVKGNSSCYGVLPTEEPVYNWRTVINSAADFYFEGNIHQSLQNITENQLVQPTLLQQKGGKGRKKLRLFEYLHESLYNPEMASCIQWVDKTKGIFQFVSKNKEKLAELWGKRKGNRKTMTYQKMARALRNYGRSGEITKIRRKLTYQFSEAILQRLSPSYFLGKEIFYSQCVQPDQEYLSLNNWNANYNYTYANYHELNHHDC
An outline of the steps:
as §1

In a further assay the target is ELF4 (Homo sapiens, UniProt Q99607 1-663). An outline of the steps:
as §1

The target of another assay is ETV1 (Homo sapiens, UniProt P50549 1-477). Summed up: as §1
A further assay has as its target T7, ERF (Homo sapiens, UniProt P50548 1-548).
T7 sequence: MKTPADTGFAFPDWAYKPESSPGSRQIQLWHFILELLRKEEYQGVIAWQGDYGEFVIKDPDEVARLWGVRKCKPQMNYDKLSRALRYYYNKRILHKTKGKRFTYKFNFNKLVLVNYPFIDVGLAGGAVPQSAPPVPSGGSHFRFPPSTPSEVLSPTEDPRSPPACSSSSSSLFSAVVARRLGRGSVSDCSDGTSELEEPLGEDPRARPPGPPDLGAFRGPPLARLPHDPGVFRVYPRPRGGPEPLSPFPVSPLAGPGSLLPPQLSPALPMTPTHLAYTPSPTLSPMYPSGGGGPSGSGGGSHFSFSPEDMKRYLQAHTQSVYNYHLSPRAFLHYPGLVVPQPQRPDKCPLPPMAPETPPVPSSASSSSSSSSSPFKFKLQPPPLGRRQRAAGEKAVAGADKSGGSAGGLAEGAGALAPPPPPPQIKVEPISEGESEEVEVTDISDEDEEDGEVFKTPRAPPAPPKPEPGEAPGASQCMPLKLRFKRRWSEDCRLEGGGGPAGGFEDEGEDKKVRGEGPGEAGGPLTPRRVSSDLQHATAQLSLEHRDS
An outline of the steps: as §1

The target in another assay is T8, ETV3L (Homo sapiens, UniProt Q6ZN32 1-361).
T8 sequence: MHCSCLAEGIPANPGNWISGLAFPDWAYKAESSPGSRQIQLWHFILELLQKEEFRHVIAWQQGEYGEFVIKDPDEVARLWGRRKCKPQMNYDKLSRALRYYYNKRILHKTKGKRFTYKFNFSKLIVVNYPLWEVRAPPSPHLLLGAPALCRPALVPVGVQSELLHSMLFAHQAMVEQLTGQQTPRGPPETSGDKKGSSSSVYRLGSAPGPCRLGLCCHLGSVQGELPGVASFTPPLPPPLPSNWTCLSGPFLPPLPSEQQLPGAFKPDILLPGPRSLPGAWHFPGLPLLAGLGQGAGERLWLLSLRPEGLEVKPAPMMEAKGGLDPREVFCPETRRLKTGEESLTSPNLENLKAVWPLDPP
An outline of the steps: as §1

Another assay addresses T9, ETS2 (Homo sapiens, UniProt P15036 1-469).
T9 sequence: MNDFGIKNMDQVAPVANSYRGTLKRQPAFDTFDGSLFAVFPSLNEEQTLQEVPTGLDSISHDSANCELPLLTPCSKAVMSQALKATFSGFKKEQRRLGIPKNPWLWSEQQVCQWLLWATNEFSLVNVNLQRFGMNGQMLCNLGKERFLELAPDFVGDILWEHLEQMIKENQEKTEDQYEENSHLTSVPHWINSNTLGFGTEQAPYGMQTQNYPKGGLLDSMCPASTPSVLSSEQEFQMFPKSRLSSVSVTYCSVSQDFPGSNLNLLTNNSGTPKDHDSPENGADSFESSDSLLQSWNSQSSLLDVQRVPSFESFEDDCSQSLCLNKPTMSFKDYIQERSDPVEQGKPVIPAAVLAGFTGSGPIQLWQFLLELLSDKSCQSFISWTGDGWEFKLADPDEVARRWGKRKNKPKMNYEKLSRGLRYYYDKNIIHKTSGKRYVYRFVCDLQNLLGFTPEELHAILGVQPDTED
An outline of the steps: as §1

The target in a further assay is T10, SPDEF (Homo sapiens, UniProt O95238 1-335).
T10 sequence: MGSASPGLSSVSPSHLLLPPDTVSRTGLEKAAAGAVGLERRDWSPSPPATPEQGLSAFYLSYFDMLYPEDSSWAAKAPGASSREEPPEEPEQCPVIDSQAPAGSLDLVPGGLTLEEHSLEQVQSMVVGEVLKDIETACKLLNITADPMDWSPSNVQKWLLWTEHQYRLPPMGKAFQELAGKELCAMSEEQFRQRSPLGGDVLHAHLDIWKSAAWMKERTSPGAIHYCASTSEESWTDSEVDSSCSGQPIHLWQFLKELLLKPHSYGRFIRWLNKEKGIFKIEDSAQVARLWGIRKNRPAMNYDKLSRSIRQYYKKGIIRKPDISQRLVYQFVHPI
An outline of the steps: as §1

The target of the next assay is T11, ELF5 (Homo sapiens, UniProt Q9UKW6-2 1-255).
T11 sequence: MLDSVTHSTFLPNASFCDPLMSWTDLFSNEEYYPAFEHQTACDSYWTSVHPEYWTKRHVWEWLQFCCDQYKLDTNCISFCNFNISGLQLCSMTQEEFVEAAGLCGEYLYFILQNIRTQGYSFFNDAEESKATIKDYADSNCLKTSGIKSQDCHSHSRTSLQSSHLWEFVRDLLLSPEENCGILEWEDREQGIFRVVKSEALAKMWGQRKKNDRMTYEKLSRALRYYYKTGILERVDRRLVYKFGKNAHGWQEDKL
Summed up: as §1

The target of the next assay is T12, ETV3 (Homo sapiens, UniProt P41162-2 1-143).
T12 sequence: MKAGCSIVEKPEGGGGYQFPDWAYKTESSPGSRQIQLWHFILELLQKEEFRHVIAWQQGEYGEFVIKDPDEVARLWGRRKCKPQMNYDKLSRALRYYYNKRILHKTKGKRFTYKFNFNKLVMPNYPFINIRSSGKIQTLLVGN
Summed up: as §1

The target in another assay is ETV6 (Homo sapiens, UniProt P41212 1-452). An outline of the steps: as §1
ETV6, sequence (P41212 whole entry): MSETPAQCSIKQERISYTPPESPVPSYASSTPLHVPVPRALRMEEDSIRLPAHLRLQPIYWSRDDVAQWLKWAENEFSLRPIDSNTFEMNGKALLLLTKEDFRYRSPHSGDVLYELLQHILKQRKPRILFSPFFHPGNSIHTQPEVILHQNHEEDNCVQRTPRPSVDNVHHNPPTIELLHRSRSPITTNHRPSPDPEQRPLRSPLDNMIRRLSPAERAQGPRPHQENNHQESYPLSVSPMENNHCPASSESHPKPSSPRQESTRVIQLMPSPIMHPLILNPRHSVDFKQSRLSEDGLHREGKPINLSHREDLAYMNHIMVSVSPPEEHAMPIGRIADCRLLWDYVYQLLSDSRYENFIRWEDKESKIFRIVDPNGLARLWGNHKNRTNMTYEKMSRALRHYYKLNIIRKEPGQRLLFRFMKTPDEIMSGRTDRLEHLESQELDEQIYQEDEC

ETV1, sequence (P50549 whole entry): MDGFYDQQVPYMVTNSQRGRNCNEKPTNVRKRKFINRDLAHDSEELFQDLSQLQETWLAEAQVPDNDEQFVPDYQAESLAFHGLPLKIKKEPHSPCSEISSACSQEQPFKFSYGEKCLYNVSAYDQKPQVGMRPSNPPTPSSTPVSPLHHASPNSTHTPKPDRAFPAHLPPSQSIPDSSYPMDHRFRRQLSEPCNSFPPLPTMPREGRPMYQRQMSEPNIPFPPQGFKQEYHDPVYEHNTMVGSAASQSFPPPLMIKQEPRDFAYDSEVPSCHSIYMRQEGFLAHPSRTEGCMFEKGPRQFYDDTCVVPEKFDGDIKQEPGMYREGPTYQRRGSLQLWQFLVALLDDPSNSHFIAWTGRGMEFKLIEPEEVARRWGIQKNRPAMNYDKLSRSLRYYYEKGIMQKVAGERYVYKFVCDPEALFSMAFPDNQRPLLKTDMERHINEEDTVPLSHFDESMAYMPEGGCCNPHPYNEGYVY
ELF1, sequence (P32519 whole entry): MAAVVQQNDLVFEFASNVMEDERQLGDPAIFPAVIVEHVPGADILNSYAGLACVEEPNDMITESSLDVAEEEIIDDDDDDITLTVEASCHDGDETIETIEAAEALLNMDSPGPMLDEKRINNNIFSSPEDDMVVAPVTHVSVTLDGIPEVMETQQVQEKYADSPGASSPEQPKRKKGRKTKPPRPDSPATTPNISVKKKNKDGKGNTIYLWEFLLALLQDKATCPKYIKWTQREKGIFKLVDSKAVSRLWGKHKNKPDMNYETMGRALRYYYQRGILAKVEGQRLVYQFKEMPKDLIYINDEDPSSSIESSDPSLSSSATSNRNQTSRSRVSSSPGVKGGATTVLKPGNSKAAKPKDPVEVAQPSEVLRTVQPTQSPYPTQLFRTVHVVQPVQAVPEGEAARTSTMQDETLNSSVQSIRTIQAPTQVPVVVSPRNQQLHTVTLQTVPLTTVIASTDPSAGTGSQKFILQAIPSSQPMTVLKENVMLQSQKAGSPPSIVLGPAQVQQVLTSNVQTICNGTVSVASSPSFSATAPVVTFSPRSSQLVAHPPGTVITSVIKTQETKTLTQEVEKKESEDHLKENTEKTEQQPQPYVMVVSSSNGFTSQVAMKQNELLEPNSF
SPIB, sequence (Q01892 whole entry): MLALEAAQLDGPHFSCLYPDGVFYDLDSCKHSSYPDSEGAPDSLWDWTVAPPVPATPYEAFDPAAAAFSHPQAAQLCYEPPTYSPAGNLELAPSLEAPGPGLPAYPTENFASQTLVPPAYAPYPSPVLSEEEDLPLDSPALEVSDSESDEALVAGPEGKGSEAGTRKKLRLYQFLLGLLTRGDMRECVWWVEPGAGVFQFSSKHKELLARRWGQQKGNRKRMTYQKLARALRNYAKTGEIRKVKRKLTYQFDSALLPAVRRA
ETV5, sequence (P41161 whole entry): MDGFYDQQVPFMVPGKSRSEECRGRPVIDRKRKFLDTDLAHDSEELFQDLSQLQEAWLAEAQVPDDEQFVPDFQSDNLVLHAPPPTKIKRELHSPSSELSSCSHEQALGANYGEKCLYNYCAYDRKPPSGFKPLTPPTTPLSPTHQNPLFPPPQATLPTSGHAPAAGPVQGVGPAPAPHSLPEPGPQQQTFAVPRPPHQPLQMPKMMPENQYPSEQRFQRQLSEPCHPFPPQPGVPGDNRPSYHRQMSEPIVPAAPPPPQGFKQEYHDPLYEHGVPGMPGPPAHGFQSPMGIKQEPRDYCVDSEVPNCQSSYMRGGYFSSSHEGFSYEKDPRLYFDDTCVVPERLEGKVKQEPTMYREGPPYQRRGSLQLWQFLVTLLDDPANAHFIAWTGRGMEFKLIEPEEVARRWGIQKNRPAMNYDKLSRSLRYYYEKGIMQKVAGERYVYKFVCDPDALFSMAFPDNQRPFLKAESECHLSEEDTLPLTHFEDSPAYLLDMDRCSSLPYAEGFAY
ELF4, sequence (Q99607 whole entry): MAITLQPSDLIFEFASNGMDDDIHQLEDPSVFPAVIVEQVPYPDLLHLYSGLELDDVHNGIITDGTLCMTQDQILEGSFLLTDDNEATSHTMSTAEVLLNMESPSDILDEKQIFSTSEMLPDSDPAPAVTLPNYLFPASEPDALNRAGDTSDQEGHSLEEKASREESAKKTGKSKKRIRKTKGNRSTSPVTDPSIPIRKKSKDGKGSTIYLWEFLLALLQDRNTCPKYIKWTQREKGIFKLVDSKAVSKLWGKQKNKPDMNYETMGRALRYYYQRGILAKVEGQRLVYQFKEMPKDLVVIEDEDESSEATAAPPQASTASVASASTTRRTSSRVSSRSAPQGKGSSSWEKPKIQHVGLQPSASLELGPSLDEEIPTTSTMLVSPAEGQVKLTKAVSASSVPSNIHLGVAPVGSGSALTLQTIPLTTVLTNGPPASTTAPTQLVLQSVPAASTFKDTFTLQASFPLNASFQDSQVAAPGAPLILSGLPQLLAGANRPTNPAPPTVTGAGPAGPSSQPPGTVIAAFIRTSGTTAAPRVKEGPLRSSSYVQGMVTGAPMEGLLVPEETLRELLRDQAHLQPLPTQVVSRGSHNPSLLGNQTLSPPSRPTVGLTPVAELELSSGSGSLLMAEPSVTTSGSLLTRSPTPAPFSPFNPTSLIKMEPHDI

Consider TGCTGC, for which the binding signal with FLI1 is 1.15 fold enrichment (6-mer frequency, TF over GST control); with ELK1, 1.15 fold enrichment (6-mer frequency, TF over GST control); with GABPA, 1.16 fold enrichment (6-mer frequency, TF over GST control); with ELF1, 1.21 fold enrichment (6-mer frequency, TF over GST control); with EHF, 1.3 fold enrichment (6-mer frequency, TF over GST control); in the assay with SPI1, 1.11 fold enrichment (6-mer frequency, TF over GST control). In addition, the binding signal with SPIB is 1.07 fold enrichment (6-mer frequency, TF over GST control); with FEV, 1.15 fold enrichment (6-mer frequency, TF over GST control); with ETV5 it was 1.17 fold enrichment (6-mer frequency, TF over GST control); with SPIC, 1.3 fold enrichment (6-mer frequency, TF over GST control); in the assay with ELF4 it was 1.16 fold enrichment (6-mer frequency, TF over GST control); with ETV1, 1.13 fold enrichment (6-mer frequency, TF over GST control). The binding signal in the assay with ERF was 1.07 fold enrichment (6-mer frequency, TF over GST control); in the assay with ETV3L, 1.34 fold enrichment (6-mer frequency, TF over GST control); with ETS2 it was 1.15 fold enrichment (6-mer frequency, TF over GST control); with SPDEF, 1.05 fold enrichment (6-mer frequency, TF over GST control); with ELF5 it was 1.16 fold enrichment (6-mer frequency, TF over GST control); with ETV3 it was 1.23 fold enrichment (6-mer frequency, TF over GST control). In addition, the binding signal in the assay with ETV6 was 1.1 fold enrichment (6-mer frequency, TF over GST control).
